# Data published in the supplement of paper PMC10849652.
# The full data set covers some 7,900 targets. This sample favours those with a hit. About 0.6% of all pairs of compound and target were hits. Unmarked numbers belong to inactive results.
# Compound: COc1cc(C(=O)O)ccc1NC(=O)[C@@H]1N[C@@H](CC(C)(C)C)[C@](C#N)(c2ccc(Cl)cc2F)[C@H]1c1cccc(Cl)c1F [idasanutlin]
# Experiment: log2 fold change, soluble protein after heating vs DMSO (PISA); higher = thermal stabilisation; K562 cells, 10 uM, 30 min; active = over 0.2 and 3.5 SD of the protein, either way, in both replicates (recomputed)
# Outline: (§1)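 K562 cells at 2×10^6 cells/mL were treated with 10 μM compound for 30 min. Aliquots were heated for 3 min across 48°C-58°C, pooled, and extracted in PBS with 0.5% NP-40 at 4°C; soluble protein was the supernatant after 21,000xg for 90 min. Soluble protein was quantified by TMTpro 16plex LC-MS/MS with channel sums equalised, and reported as log2 fold change in thermal stability against DMSO controls, with values from duplicates.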
# UniProt O95613, sequence (O95613 whole entry, looked up): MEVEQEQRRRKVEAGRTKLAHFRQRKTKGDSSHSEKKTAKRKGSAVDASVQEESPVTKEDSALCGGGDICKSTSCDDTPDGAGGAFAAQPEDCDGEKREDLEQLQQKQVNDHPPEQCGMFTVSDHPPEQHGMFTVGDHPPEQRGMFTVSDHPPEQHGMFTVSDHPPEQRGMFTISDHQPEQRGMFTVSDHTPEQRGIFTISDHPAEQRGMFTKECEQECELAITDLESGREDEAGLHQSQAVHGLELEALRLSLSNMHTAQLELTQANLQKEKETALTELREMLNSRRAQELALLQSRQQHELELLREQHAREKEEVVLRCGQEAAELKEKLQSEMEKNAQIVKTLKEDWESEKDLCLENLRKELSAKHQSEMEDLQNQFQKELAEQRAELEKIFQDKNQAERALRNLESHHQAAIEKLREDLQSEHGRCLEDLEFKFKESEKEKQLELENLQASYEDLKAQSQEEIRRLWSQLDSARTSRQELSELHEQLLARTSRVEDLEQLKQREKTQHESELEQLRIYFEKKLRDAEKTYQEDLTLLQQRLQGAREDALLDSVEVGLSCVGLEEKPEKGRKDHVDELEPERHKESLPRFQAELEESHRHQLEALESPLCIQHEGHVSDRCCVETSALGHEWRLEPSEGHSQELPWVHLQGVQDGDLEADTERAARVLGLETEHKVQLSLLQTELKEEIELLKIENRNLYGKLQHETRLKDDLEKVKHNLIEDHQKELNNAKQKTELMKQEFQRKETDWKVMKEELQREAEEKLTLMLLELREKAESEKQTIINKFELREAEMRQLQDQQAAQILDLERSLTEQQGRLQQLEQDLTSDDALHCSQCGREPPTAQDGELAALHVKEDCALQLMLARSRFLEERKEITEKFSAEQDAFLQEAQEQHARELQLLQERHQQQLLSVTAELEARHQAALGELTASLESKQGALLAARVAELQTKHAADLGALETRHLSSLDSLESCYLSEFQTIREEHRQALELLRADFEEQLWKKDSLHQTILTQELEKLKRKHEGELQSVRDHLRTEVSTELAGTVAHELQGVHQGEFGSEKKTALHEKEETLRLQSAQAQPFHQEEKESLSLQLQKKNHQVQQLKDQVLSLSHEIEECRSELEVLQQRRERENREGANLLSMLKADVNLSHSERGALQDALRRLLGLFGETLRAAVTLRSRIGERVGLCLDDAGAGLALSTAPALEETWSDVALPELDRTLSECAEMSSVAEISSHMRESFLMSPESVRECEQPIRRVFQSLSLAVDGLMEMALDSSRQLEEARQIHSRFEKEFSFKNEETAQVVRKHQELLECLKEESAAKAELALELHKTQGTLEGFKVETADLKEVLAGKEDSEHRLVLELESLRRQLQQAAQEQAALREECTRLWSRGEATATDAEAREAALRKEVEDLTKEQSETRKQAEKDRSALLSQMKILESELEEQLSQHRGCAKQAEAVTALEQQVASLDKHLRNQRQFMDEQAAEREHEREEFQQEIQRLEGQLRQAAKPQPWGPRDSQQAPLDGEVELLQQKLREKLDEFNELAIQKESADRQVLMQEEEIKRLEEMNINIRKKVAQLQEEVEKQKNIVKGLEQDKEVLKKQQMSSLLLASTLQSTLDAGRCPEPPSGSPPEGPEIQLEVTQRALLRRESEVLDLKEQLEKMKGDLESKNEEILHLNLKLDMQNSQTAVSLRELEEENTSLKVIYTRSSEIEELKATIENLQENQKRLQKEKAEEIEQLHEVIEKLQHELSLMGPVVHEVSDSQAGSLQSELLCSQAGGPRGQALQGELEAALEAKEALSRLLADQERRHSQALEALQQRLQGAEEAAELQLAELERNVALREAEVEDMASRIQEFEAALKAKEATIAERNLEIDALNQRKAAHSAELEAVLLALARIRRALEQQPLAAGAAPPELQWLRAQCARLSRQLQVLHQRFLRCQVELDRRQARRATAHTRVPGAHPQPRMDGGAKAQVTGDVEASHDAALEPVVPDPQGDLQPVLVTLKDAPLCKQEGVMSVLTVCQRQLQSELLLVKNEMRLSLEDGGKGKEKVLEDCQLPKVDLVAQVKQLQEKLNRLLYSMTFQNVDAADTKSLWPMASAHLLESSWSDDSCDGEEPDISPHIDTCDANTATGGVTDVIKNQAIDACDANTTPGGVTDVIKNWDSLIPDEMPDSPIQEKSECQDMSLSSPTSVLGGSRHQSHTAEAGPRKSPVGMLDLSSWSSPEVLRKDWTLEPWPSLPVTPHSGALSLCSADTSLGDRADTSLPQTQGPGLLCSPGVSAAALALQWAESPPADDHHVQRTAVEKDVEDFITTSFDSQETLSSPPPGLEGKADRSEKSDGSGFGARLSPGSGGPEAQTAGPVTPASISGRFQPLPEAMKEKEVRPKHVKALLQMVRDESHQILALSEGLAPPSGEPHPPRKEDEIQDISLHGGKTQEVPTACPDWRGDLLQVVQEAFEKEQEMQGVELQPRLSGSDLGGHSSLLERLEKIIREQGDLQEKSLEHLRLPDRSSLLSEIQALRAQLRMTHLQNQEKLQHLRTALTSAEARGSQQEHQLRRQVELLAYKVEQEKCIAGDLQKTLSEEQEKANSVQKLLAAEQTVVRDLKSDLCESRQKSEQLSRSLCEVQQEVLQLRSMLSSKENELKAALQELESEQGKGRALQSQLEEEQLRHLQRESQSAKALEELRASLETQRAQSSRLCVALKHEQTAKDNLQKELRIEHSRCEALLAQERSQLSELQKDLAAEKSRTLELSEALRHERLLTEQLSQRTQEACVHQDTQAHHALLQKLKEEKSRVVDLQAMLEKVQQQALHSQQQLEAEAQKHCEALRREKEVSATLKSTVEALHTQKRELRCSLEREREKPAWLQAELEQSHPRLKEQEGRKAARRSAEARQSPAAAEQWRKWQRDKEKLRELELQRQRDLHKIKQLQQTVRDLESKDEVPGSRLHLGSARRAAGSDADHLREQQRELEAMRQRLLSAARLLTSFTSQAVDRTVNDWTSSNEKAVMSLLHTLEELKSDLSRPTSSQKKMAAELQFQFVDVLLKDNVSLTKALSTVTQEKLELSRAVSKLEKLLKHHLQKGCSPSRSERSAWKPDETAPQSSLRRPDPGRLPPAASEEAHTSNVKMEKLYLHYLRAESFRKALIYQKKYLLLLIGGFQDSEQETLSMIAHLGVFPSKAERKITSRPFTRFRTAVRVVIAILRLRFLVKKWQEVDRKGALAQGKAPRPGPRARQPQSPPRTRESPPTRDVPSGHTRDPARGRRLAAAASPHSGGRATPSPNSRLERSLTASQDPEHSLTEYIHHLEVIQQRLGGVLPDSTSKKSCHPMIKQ
# UniProt Q9BRP1, sequence (Q9BRP1 whole entry, looked up): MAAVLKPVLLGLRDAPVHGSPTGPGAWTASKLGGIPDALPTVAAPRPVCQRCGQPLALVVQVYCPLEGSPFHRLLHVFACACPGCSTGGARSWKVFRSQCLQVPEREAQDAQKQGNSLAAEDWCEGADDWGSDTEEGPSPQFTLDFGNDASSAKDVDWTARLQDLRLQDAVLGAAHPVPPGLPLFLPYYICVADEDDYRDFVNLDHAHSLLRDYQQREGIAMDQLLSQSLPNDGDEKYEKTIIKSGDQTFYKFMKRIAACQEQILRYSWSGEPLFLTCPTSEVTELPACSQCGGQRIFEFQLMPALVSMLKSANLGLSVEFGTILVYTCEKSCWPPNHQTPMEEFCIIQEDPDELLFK
# UniProt Q9NW08, sequence (Q9NW08 whole entry, looked up): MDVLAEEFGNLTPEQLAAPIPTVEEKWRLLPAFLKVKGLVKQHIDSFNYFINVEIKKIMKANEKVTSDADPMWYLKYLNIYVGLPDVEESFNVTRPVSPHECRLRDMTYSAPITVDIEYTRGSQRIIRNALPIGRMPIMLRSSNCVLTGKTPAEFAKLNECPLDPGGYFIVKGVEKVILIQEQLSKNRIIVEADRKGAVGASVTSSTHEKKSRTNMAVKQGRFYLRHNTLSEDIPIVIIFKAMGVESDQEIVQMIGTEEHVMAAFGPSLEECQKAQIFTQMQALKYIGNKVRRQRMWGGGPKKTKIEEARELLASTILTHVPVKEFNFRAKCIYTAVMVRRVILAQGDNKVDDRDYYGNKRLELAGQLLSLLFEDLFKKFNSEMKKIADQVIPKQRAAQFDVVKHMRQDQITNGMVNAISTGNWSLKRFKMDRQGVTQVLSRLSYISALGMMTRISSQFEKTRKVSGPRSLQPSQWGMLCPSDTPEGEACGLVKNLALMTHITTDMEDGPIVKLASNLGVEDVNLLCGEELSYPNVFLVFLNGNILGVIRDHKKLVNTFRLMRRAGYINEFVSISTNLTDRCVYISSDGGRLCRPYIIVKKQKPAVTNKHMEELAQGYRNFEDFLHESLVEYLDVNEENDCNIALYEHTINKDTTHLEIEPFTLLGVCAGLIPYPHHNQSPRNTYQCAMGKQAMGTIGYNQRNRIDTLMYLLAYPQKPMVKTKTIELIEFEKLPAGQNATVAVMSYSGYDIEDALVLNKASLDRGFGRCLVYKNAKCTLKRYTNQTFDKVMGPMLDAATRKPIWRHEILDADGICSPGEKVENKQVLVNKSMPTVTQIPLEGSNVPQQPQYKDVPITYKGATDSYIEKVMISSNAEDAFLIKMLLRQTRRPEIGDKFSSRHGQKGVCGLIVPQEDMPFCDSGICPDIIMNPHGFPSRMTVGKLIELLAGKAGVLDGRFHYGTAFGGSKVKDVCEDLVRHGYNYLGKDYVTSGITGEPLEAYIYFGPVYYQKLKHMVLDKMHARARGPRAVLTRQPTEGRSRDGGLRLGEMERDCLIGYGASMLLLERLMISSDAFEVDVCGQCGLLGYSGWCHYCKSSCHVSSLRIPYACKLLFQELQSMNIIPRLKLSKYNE
# UniProt Q9Y2Y1, sequence (Q9Y2Y1 whole entry, looked up): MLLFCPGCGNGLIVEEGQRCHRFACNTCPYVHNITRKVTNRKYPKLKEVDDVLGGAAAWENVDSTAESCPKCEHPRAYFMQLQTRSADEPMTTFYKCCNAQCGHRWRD
# UniProt Q9Y244, sequence (Q9Y244 whole entry, looked up): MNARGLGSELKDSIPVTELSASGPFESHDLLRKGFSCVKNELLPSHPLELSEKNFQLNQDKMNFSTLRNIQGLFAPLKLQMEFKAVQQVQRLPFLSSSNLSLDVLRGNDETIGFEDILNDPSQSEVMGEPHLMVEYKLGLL
row,Target,log2 fold change
1,PDCD6 (UniProt O75340),-0.106
2,PRKAR1B (UniProt P31321),-0.099
3,PPP4R3B (UniProt Q5MIZ7),-0.039
4,PUF60 (UniProt Q9UHX1),0.022
5,PISD (UniProt Q9UG56),-0.074
6,PJA2 (UniProt O43164),0.11
7,PECAM1 (UniProt P16284),-0.029
8,PTTG1 (UniProt O95997),-0.011
9,PIK3C3 (UniProt Q8NEB9),-0.055
10,PARN (UniProt O95453),-0.028
11,POMP (UniProt Q9Y244),0.115
12,POLR3K (UniProt Q9Y2Y1),0.006
13,PPT1 (UniProt P50897),0.005
14,PTDSS1 (UniProt P48651),0.124
15,PPT2 isoform 3 (UniProt Q9UMR5),-0.082
16,PIK3R1 (UniProt P27986),-0.027
17,PIR (UniProt O00625),0.033
18,PRKCB isoform 2 (UniProt P05771),-0.028
19,POP1 (UniProt Q99575),-0.009

row,Target,log2 fold change
1,PLBD1 (UniProt Q6P4A8),0.019
2,PEX7 (UniProt O00628),-0.002
3,PSMC6 (UniProt P62333),0.005
4,PDCD2L (UniProt Q9BRP1),-0.031
5,PRKCA (UniProt P17252),0.01
6,PPP2R5E (UniProt Q16537),-0.191
7,PRPF38A (UniProt Q8NAV1),0.035
8,PNPLA8 (UniProt Q9NP80),-0.072
9,PSMB4 (UniProt P28070),-0.012
10,PHKA1 (UniProt P46020),-0.518 (active)
11,PKN1 isoform 2 (UniProt Q16512),-0.05
12,PEX16 isoform 2 (UniProt Q9Y5Y5),-0.076
13,PELO (UniProt Q9BRX2),-0.024
14,PSMC2 (UniProt P35998),0.033
15,PCNT (UniProt O95613),0.075
16,PELP1 (UniProt Q8IZL8),0.012
17,PI4K2A (UniProt Q9BTU6),-0.044
18,POLR3B (UniProt Q9NW08),0.008

# Compound: COc1cc(Nc2ncc3c(n2)-c2ccc(Cl)cc2C(c2c(F)cccc2OC)=NC3)ccc1C(=O)O [alisertib]
# Experiment: as above
# Outline: as §1
row,Target,log2 fold change
1,PDCD6 (UniProt O75340),0.092
2,PRKAR1B (UniProt P31321),0.02
3,PPP4R3B (UniProt Q5MIZ7),0.048
4,PUF60 (UniProt Q9UHX1),-0.05
5,PISD (UniProt Q9UG56),-0.024
6,PJA2 (UniProt O43164),-0.008
7,PECAM1 (UniProt P16284),-0.053
8,PTTG1 (UniProt O95997),-0.022
9,PIK3C3 (UniProt Q8NEB9),0.011
10,PARN (UniProt O95453),0.001
11,POMP (UniProt Q9Y244),-0.153
12,POLR3K (UniProt Q9Y2Y1),-0.156
13,PPT1 (UniProt P50897),-0.041
14,PTDSS1 (UniProt P48651),-0.098
15,PPT2 isoform 3 (UniProt Q9UMR5),-0.114
16,PIK3R1 (UniProt P27986),-0.075
17,PIR (UniProt O00625),-0.038
18,PRKCB isoform 2 (UniProt P05771),-0.051
19,POP1 (UniProt Q99575),-0.054

row,Target,log2 fold change
1,PLBD1 (UniProt Q6P4A8),0.169
2,PEX7 (UniProt O00628),-0.01
3,PSMC6 (UniProt P62333),-0.093
4,PDCD2L (UniProt Q9BRP1),-0.033
5,PRKCA (UniProt P17252),-0.019
6,PPP2R5E (UniProt Q16537),-0.024
7,PRPF38A (UniProt Q8NAV1),-0.033
8,PNPLA8 (UniProt Q9NP80),-0.053
9,PSMB4 (UniProt P28070),-0.031
10,PHKA1 (UniProt P46020),-0.223
11,PKN1 isoform 2 (UniProt Q16512),-0.021
12,PEX16 isoform 2 (UniProt Q9Y5Y5),-0.011
13,PELO (UniProt Q9BRX2),0.489
14,PSMC2 (UniProt P35998),-0.05
15,PCNT (UniProt O95613),0.02
16,PELP1 (UniProt Q8IZL8),-0.045
17,PI4K2A (UniProt Q9BTU6),-0.006
18,POLR3B (UniProt Q9NW08),-0.086
